These results are taken from PubChem BioAssay AID504339 (National Center for Advancing Translational Sciences (NCATS), 2011).

Structures are written as SMILES. Screen size: about 390,000 compounds; about 17,000 (4.4%) were called active. Not shown: some 8% with an inconclusive outcome. This is one part of a sample in which actives are shown more often than they occur. A number with no mark means an inactive call. The call rests on the fitted dose curve; in most records, active means well fitted inhibition curve with a large enough effect; inconclusive means small, poorly fitted or top-dose-only effect; inactive means no such curve, though single readings can be large or run the other way.
On the % scale 0 is the no-effect control and ±100 the full control effect; potency means the concentration at half of the fitted maximal effect.

Lysine-specific demethylase 4A (Homo sapiens), sequence (O75164 whole entry, looked up, the tested form may be a part): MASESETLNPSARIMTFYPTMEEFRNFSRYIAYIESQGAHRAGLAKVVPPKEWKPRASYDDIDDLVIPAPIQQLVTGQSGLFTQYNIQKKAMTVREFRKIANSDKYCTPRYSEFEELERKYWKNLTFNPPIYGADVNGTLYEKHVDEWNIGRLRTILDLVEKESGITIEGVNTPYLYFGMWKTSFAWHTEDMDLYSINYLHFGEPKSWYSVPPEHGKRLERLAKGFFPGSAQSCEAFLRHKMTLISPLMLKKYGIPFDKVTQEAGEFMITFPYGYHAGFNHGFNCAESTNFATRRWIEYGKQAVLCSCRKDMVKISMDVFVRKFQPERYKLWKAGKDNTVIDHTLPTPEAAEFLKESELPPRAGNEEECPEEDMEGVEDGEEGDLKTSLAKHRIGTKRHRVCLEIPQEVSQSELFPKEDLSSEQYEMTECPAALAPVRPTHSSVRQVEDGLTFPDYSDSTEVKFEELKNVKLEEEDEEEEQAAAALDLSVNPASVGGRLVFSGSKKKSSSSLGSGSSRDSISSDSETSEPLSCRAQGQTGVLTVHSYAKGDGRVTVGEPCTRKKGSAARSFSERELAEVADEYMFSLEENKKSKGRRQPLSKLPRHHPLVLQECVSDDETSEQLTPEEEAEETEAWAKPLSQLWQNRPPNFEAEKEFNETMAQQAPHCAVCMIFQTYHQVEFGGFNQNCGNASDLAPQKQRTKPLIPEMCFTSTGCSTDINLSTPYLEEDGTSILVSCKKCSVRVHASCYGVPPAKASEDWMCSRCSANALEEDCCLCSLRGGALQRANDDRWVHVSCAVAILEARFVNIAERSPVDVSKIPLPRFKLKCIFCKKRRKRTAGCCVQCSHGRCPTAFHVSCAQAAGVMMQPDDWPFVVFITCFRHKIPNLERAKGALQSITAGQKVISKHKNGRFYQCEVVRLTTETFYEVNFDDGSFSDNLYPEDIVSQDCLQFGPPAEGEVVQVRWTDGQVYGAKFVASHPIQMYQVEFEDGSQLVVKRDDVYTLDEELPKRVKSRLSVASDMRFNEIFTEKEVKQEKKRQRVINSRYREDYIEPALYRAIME

This assay concerns the target Lysine-specific demethylase 4A (Homo sapiens) (UniProt O75164). Briefly: qHTS Assay for Inhibitors of JMJD2A-Tudor Domain. Further: nearly all actives have a fitted effect of over 50% in size. The note with it: AlphaScreen JMJD2A-Tudor / H3K4me3 peptide binding; series mostly up to 114 µM; activity change, negative = inhibition: at the top concentration.
As to `Cc1c(Cl)cccc1NC(=O)C(=O)NCCc1csc2nc(-c3ccccc3F)nn12`, the “activity change, negative = inhibition” value was -13.7%. For the compound `O=C(NCCc1ccc(Cl)cc1)c1cccc(N2CCCC2=O)c1`, the “activity change, negative = inhibition” value is -2.78%. On the same count and under the same terms, the result for `COc1cccc(C(=O)NC(=O)Nc2ccc(-c3cc(C(F)(F)F)nn3-c3ccccc3)cc2)c1` reads -9.7%. On to `CCCCN1C(=O)/C(=C2/C=CC=CN2C)SC1=S`, for which the Potency is 44.7 µM (active). Regarding `S=c1[nH]nc(-c2ccncc2)n1/N=C/c1ccccc1Cl`, the Potency was 3.16 µM (active). The same measure, in the same setting: to `CC1(C)CC(N2CCN(C(c3ccccc3)c3ccccc3)CC2)=CC(=[N+]2CCCCC2)C1` belongs 25.1 µM (active). For the compound `O=C(c1cccs1)c1cn(CCOc2ccc(Cl)cc2)c2ccccc12`, the “activity change, negative = inhibition” value was -16.5%. Still for that read-out and setting: the result for `CN(C(=O)CSc1nnc(NC(=O)Nc2ccccc2)s1)c1ccccc1` reads -10.4%. Consider `Cc1cccc(-n2c(=O)c3c(c4cc(C)ccc4n3C)n(CC(=O)Nc3ccccc3Cl)c2=O)c1`, for which the “activity change, negative = inhibition” value is -15.5%. Still for that read-out and setting: to `CNC(=O)NC(=O)CSc1nnc(-c2ccc(F)cc2)n1CC1CCCO1` (configuration not stated) belongs -27.5%. Still for that read-out and setting: to `Cc1cc(NS(=O)(=O)c2ccc3oc(=O)c4ncn(C)c4c3c2)ccc1Br` belongs 4.17%; to `Cc1cc(NC(=O)C(C)SCC(=O)Nc2ccccc2N2CCCCC2)no1` (configuration not stated), -23.4%.

In the case of `O=C(CSC1=Nc2ccccc2C2=NC(c3ccccc3)C(=O)N12)NCC1CCCO1` (configuration not stated), the “activity change, negative = inhibition” value is 0.929%. Take `Cc1cccc(N2CCN(Cc3c(C)n(C)n(-c4ccccc4)c3=O)CC2)c1C`: the “activity change, negative = inhibition” value is -8.21%.

With `O=C1COc2c1ccc(O)c2O`, the Potency is 5.62 µM (active). Regarding `CN(CC(=O)Nc1ccc(N2CCOCC2)cc1)CC(=O)Nc1ccccc1[N+](=O)[O-]`, the “activity change, negative = inhibition” value is -5.3%. On the same count and under the same terms, to `COc1ccccc1-n1c(SCC(=O)Nc2cccc(C(=O)O)c2)nnc1-c1ccccc1O` belongs 7.56%. With `CCOc1ccc(N2C(=O)CN(c3cccc4ccccc34)C2=S)cc1`, the “activity change, negative = inhibition” value was 1.34%.

Regarding `COc1ccc(Cl)cc1NC(=O)CN(C)Cc1ccc(OC)c(OC)c1`, the Potency was 1.26 µM (active). Still for that read-out and setting: the result for `C=CC[n+]1c(-c2ccc(C)cc2)csc1NNC(=O)Nc1ccccc1` reads 28.2 µM (active).

As for `COc1cccc(OCC(O)CNC(=O)c2oc3c(C)c(C)ccc3c2C)c1` (configuration not stated), the “activity change, negative = inhibition” value is -29.9%. Regarding `COc1ccc(C2=NC3(CCCCC3)N(CC(=O)Nc3ccc(C(C)C)cc3)C2=O)cc1`, the “activity change, negative = inhibition” value is -11.7%. On the same count and under the same terms, to `Cc1ccc(Nc2nc(Cl)c(C=O)s2)cc1` belongs 1.05%.

As to `COc1cc(CN(CC2CCCO2)C(=O)c2ccccc2F)cc(OC)c1OC` (configuration not stated), the “activity change, negative = inhibition” value was -20.4%.

With `Cc1cc2c(cc3c(SCc4nc(-c5ccccc5)oc4C)nnc(C)n32)o1`, the “activity change, negative = inhibition” value is -10.6%. Same read-out and setting: the result for `Cc1cccc(OCCCC(=O)Nc2sc3c(c2C(N)=O)CCC(C)C3)c1` (configuration not stated) reads -22.5%.

Consider `Cc1cc(C)cc(NS(=O)(=O)c2ccc3[nH]cc(C(=O)N4CCCCC4)c(=O)c3c2)c1`, for which the “activity change, negative = inhibition” value was -28.7%. `Cc1cc(C)c(S(=O)(=O)N2CCOCC2)cc1C`: the Potency was 11.2 µM (active).

As for `COc1ccc(CCn2c3c(c(=O)[nH]c2=S)CN(C(C)C)CN3)cc1OC`, the “activity change, negative = inhibition” value is -21.8%. Still for that read-out and setting: the result for `CCN(C(=O)COC(=O)Cc1c(F)cccc1Cl)c1c(N)n(Cc2ccccc2)c(=O)[nH]c1=O` reads -19%. Same read-out and setting: the result for `Cc1ccc2c(c1)N(C(=O)Nc1ccc(Br)cc1F)CCO2` reads -14.1%.

With `CCOC(=O)N1CCc2c(sc3c2c(=O)n(-c2ccc(CC)cc2)c(=O)n3C)C1`, the “activity change, negative = inhibition” value is -3.31%. On the same count and under the same terms, to `CCOc1ccc(NC(=O)c2ncoc2-c2ccco2)cc1` belongs -14.2%. For the compound `CCOC(=O)c1ccc(NC2=CC(c3ccc(OCC)cc3)N(c3ccc(C(=O)OCC)cc3)C2=O)cc1` (configuration not stated), the “activity change, negative = inhibition” value is -13.4%. On the same count and under the same terms, the result for `Cc1ccc(Cn2cc(CCC(=O)NCc3ccc(OC(C)C)cc3)c3ccccc32)cc1` reads 0%. Turning to `O=C(Nc1cc(C(F)(F)F)ccc1Cl)c1ccc2c(c1)CCN2S(=O)(=O)c1ccccc1`, the “activity change, negative = inhibition” value was 3.14%. As to `O=C1/C(=C/c2ccc(F)cc2)SC(=S)N1CCCC(=O)N1CCCCC1CCO` (configuration not stated), the Potency was 44.7 µM (active).

As for `O=C(NCc1ccc(F)cc1)c1ccc2nc(N3CCCCC3)sc2c1`, the “activity change, negative = inhibition” value was -13.4%. The same measure, in the same setting: to `COc1ccc(-c2cc(C(=O)Nc3sc4c(c3C(N)=O)CCCC4)no2)cc1` belongs -10.6%. `COc1ccccc1CCNC(=O)c1cccn1-c1nnc(N2CCCCC2)s1`: the “activity change, negative = inhibition” value is -26.9%. Turning to `COc1ccccc1CN1CCN(C(c2ccccc2)c2ccccc2)CC1`, the Potency is 50.1 µM (active). On to `COc1ccccc1C1C(C(=O)N2CCCCC2)=C(C)Nc2nc3ccccc3n21` (configuration not stated), for which the “activity change, negative = inhibition” value was -17.1%. Still for that read-out and setting: the result for `Cc1ccc(CNC(=O)CSc2c(C)cnc3c2c(=O)n(C)c(=O)n3C)cc1` reads -0.325%.

Consider `c1ccc2c(C[n+]3csc4ccccc43)cccc2c1`, for which the Potency is 17.8 µM (active). With `CCc1nn(CC(=O)N2CCN(c3cccc(C(F)(F)F)c3)CC2)c(=O)c2cc3occc3n12`, the “activity change, negative = inhibition” value was -7.05%. In the case of `CC1CCCCN1S(=O)(=O)c1ccc(C(=O)Nc2nnc(-c3cccs3)o2)cc1` (configuration not stated), the “activity change, negative = inhibition” value is -1.53% [at 11.4 µM]. Take `O=C(Cn1c(-c2cccs2)cc2ccccc21)NCCc1ccc(Cl)cc1`: the “activity change, negative = inhibition” value was -13.2%. For `c1ccc(COc2ccccc2CNCc2cccnc2)cc1`, the “activity change, negative = inhibition” value was -35.1%. Same read-out and setting: the result for `CN(Cc1ccccc1)C(=O)CCS(=O)(=O)c1cc(Br)cc2c1N(C(=O)C1CC1)CC2` reads -17.8%; that for `Cc1ccc(C)c(OCC(=O)Nc2sc3c(c2C#N)CCCC3)c1C`, -3.46%; that for `CCOC(=O)c1cnc(SCC(=O)Nc2ccccc2C(=O)OC)nc1N`, -14.7%. Same read-out and setting: to `C=Cc1ccc(Cn2c(C(=O)O)c(CNC3CCCC3)c3ccc(C)cc32)cc1` belongs -29.7%.
